Screening data (PubChem BioAssay)
An excerpt weighted towards active compounds, which were near 5.7% of everything screened.
MPTP block: inhibitors of mitochondrial permeability transition pore | isolated mouse mitochondria, Ca2+ swelling absorbance, 30 min | inhibition, % at 10 µM | hit rate 1.4% among 360,000;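 active = inhibition of 50% or more, scaled per plate between neutral and stimulator controls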
Myeloid diff 2: promotes myeloid progenitor differentiation. calls only at 10 µM. ER-HoxA9 myeloid progenitors, lysozyme-GFP differentiation, flow cytometry. hit rate 1% among 360,000;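 active = normalized GFP-positive differentiation at or above the plate's own cutoff, the solvent-only control mean plus 3 SD; inconclusive = no clear call, values can overlap the other calls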;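 also: cells exposed to compound for four days before flow analysis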
NR3A LBD binder: modulates the human NR3A ligand-binding domain. NR3A LBD differential scanning fluorimetry, Tm shift; 0% = protein alone, 100% = glycine-bound protein. Tm shift relative to glycine control, % at 25 µM. hit rate 2.5% among 340,000. AID 1259313;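 active = melting temperature shift of at least 10% of the positive control shift, at one fixed dose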
FAS-TE inh: inhibitors of human fatty acid synthase thioesterase domain | AID 602261 | P49327 | hit rate 0.67% among 360,000 | inhibition, % at 15 µM | recombinant FAS-TE, OMFH fluorogenic substrate, fluorescence endpoint;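 active = compounds whose normalised, plate-corrected inhibition of enzyme fluorescence in the single-dose primary screen is 50% or more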
rCAG RNA binder: binds r(CAG) RNA repeats | hit rate 1.3% among 370,000 | r(CAG) RNA repeat, TO-PRO-1 dye displacement fluorescence | inhibition, % at 3 µM;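 active = inhibition above the plate cutoff, the mean of all test compounds on that plate plus 3 SD, cut at about 35% in these data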;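 also: higher means more dye released from RNA so lower well fluorescence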
FAS-TE inh conf: confirmation of human fatty acid synthase thioesterase inhibitors; shares compounds with FAS-TE inh; hit rate 45% among 2,300; inhibition, % at 15 µM; recombinant FAS-TE, OMFH fluorogenic substrate, fluorescence; AID 624325;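 active = compounds inhibiting the enzyme by at least 50% at 15 µM in any one of the replicates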
Numbers stand for hits; . = inactive; ? = inconclusive; / = not tested or not shown.

SMILES	MPTP block	Myeloid diff 2	NR3A LBD binder	FAS-TE inh	rCAG RNA binder	FAS-TE inh conf
O=C(NNc1nc(-c2ccccc2)c2cc(Br)ccc2n1)c1ccc(S(=O)(=O)N2CCCCC2)cc1	.	.	.	74	.	.
CCN1C(=O)[C@H]2[C@@H](c3ccc(C)cc3)N3C(=O)N(c4ccccc4)C(=O)[C@@]3(Cc3ccc(Cl)cc3)[C@H]2C1=O	.	.	.	62.9	/	.
CC(NC(=O)c1ccc([N+](=O)[O-])cc1[N+](=O)[O-])c1ccc(-c2ccccc2)cc1 (stereo not drawn)	.	.	.	55.3	.	.
COc1ccccc1NC(=O)C(C)OC(=O)C1CCC(C(C)(C)C)CC1 (stereo not drawn)	.	.	.	.	.	/
Nc1nc2c(ncn2[C@@H]2O[C@H](C(=O)N[C@@H](Cc3ccccc3)C(=O)NCc3ccc4c(c3)OCO4)[C@@H](O)[C@H]2O)c(=O)[nH]1	/	/	/	/	.	/
O=C(CSc1nc2ccc(Cl)cc2[nH]1)NCCc1ccccc1	.	.	.	.	.	/
Cc1ccc(NCC(=O)N/N=C\c2cccc(O)c2)cc1	.	.	.	.	.	/
CCOC1=C2CN(S(=O)(=O)c3ccc(C)cc3)[C@H](c3cccc4ccccc34)C[C@H]2[C@H]2C(=O)N(c3ccccc3)C(=O)[C@H]2C1	.	.	/	77	.	.
CN1CCN(C(=S)NC(=O)c2ccc(S(=O)(=O)N3CCOCC3)cc2)CC1	.	.	.	.	.	/
O=[N+]([O-])c1ccc(Cl)cc1N/N=C/c1ccncc1	.	.	.	.	.	/
O=C(NC(=S)N1CCN(C(c2ccccc2)c2ccccc2)CC1)c1ccc(S(=O)(=O)N2CCOCC2)cc1	.	.	.	56	.	.
N#CC(C#N)=C1C=C2C=C(N3CCCCCC3)CCC2CC1 (stereo not drawn)	.	.	.	.	.	/
O=C(NC12CC3CC(CC(C3)C1)C2)c1cc([N+](=O)[O-])ccc1Cl	.	.	.	59.3	.	.
COc1ccc2cc(C3CC(c4ccco4)=NN3S(=O)(=O)c3ccccc3)c(Cl)nc2c1 (stereo not drawn)	.	.	.	70.6	.	.
CC(C)(C)c1ccc(C(=O)O[C@H]2[C@H](Cc3ccccc3)NS(=O)(=O)[C@H]3C[C@@H]4C=C[C@]23O4)cc1	.	.	.	.	.	/
O=C(NCC1CCCCC1)c1cc([N+](=O)[O-])ccc1Cl	.	.	.	51.0	.	56.0
Cc1ccccc1CN1CCc2c(OCC(=O)N3CCCc4ccccc43)cccc2C1=O	.	.	.	.	.	/
Cc1cccc(NC(=O)CS(=O)(=O)c2cn(C)c3ccccc23)c1	.	.	.	.	.	/
CCOc1ccccc1N1CCN(CC(O)COC2CCCc3ccccc32)CC1 (stereo not drawn)	.	.	.	.	.	/
COc1ccccc1C(=O)Nc1ccc(S(=O)(=O)Nc2onc(C)c2C)cc1	.	.	.	.	.	/
Cc1ccc(O)c(NC(=O)c2cc([N+](=O)[O-])ccc2Cl)c1	.	.	.	53.8	.	59.9
O=C(Nc1cccc(C(=O)O)c1)/C(=C\c1cccc([N+](=O)[O-])c1)NC(=O)c1ccc(Br)cc1	.	.	/	69.2	.	75.4
CCn1c2ccccc2c2cc(NC(=O)C3CCN(S(=O)(=O)c4cccs4)CC3)ccc21	.	?	.	66	.	.
Cc1c([N+](=O)[O-])cnc(Sc2ccccc2)c1[N+](=O)[O-]	.	.	.	60	.	.
COc1ccc(CCCNC(=O)C2(C)Cc3c(-c4ccc(C(N)=O)cc4)ccnc3O2)cc1 (stereo not drawn)	.	.	/	.	.	/
SMILES	MPTP block	Myeloid diff 2	NR3A LBD binder	FAS-TE inh	rCAG RNA binder	FAS-TE inh conf
O=C(CSc1ccc(F)cc1)N1CCN(S(=O)(=O)c2ccccc2)CC1	.	.	.	.	.	/
Cc1ccc(-c2c(C(=O)N(C)Cc3ccccc3)oc(=O)c3ccccc23)cc1	.	.	.	53.6	.	51.1
O=C(NCc1ccco1)Nc1c(Cl)cc(Cl)cc1Cl	/	/	/	/	.	/
COc1cccc(Cn2cc(COC(=O)N(C)Cc3ccccc3)nn2)c1	/	/	/	/	.	/
CCC(C)n1c(=S)[nH]c2c(sc3ccc([N+](=O)[O-])cc32)c1=O (stereo not drawn)	.	.	.	54	.	51
CCOC1=C2CN(S(=O)(=O)c3ccc(C)cc3)[C@@H](c3ccc(CC)cc3)C[C@H]2[C@H]2C(=O)N(c3ccccc3)C(=O)[C@H]2C1	.	.	/	72	.	.
CCOC(=O)C1Nc2ccc(C(F)(F)F)cc2C2c3ccccc3CC12 (stereo not drawn)	.	.	.	.	.	/
COc1ccc(N2CCN(C3CC(=O)N(Cc4ccccc4)C3=O)CC2)cc1 (stereo not drawn)	.	.	.	.	.	/
Cc1ccc(SC2=C(Sc3ccc(C)cc3)C(=O)c3ccccc3C2=O)cc1	.	.	.	70	.	.
C(=N\N(c1ccccc1)c1ccccc1)/c1ccc2c(c1)OCO2	.	.	.	.	.	/
COc1ccc(/C=C(/NC(=O)c2ccc([N+](=O)[O-])cc2)C(=O)NCCCN(C)C)cc1	.	.	.	71	.	77
O=C(NNc1nc(-c2ccccc2)c2cc(Br)ccc2n1)c1ccc(S(=O)(=O)N2CCOCC2)cc1	.	.	.	80	.	.
CCCCCCCCN1C(=O)[C@@H](CC(=O)NCc2cccc(C(F)(F)F)c2)C[C@@]2(C(=O)OC)C1=C[C@H](COCc1ccccc1)O[C@@H]2C	/	/	/	/	.	/
Cc1ccccc1OCCC(=O)Nc1ccc2c(C)cc(=O)oc2c1	.	/	.	.	.	/
Cn1nc(C(=O)OCc2ccc(F)cc2)c2ccccc2c1=O	.	.	.	.	.	/
COC(=O)c1cc2c(c3c4cc(F)ccc4n(S(=O)(=O)c4ccccc4)c13)C(=O)N(C)C2	/	/	/	/	.	/
COc1ccc2c(c1)[C@@H]1[C@H](CO2)[C@H](c2ccccc2)[C@]2(C)C(=O)Nc3ccc(C)cc3C(=O)N12	.	.	.	83.0	/	.
C[C@@]12C(=O)Nc3cc(F)c(F)cc3C(=O)N1[C@H]1c3cc(Cl)ccc3OC[C@@H]1[C@@H]2c1ccccc1	.	.	.	74.3	/	.
CCOC(=O)C1=CC[C@H]2c3c(c4ccccc4n3C)C(=O)C1N2C	.	.	.	.	.	/
Cc1nc(/N=C(\N)NC(=O)N2c3ccccc3Sc3ccccc32)nc2ccccc12	.	.	.	68	.	.
O=C(NCCCc1ccccc1)c1cc([N+](=O)[O-])ccc1Cl	.	.	.	83.8	.	89.8
Cc1ccc(S(=O)(=O)/N=C(\Sc2ccccc2)c2ccccc2)cc1	.	.	.	63	.	51
O=C1CC(N2CCN(c3ccc(S(=O)(=O)N4CCOCC4)cc3)CC2)C(=O)N1Cc1ccccc1 (stereo not drawn)	.	.	.	56	.	65
